# Target: ETV5 (Homo sapiens, UniProt P41161 1-510)
# Assay: DAPPL (digital affinity profiling via proximity ligation, sequencing); 10 mM Tris-HCl pH 7.5, 50 mM NaCl, 1 mM DTT, 4% glycerol, room temperature, 30 min; GST-TFs on glutathione beads, 16-mer random dsDNA library, 0.1% formaldehyde crosslink after washing; high values mean tight binding
# Settings: protein: recombinant; tags: N-terminal GST; dsDNA, one strand shown
# Method in brief: (§1)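 Beads coated with glutathione captured GST-fused human transcription factors that had been expressed in yeast, and the factors were then given DNA barcodes and pooled with a tag-only sample. The pools were incubated with 200 nmole of a random double-stranded 16-mer DNA library in Tris/NaCl/DTT/glycerol buffer for 30 min at room temperature, washed, crosslinked with 0.1% formaldehyde and proximity-ligated with BsaI/T4 ligase at 37 °C for 1 h. PCR amplification and Illumina NextSeq500 sequencing came last. Binding signal is each hexamer's read frequency for a factor divided by its frequency for the tag-only sample.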
# Sequence of ETV5 (P41161 whole entry): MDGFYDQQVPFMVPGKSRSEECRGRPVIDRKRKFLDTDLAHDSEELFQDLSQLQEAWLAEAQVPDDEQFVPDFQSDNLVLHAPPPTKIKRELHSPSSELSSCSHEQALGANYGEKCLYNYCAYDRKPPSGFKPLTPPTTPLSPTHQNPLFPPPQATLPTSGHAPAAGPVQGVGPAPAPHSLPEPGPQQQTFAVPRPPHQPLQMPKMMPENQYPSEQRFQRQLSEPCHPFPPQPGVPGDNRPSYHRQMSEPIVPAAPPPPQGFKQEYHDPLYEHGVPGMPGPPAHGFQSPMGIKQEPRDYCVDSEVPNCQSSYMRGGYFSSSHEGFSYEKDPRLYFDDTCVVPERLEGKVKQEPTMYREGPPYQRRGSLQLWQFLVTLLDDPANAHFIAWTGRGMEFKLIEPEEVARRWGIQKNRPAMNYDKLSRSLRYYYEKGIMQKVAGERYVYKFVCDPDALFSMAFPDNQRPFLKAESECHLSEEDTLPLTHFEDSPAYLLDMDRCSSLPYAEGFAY
row,Sequence,binding signal
1,ATTGAT,"1.2 fold enrichment (6-mer frequency, TF over GST control)"
2,CATCTA,"1.15 fold enrichment (6-mer frequency, TF over GST control)"
3,CTGATT,"1.25 fold enrichment (6-mer frequency, TF over GST control)"
4,CGAATA,"1.07 fold enrichment (6-mer frequency, TF over GST control)"
5,AAGAAA,"1.19 fold enrichment (6-mer frequency, TF over GST control)"
6,AGTATT,"1.2 fold enrichment (6-mer frequency, TF over GST control)"
7,TAAATG,"1.38 fold enrichment (6-mer frequency, TF over GST control)"
8,TTTTGT,"1.31 fold enrichment (6-mer frequency, TF over GST control)"
9,TCTGCT,"1.29 fold enrichment (6-mer frequency, TF over GST control)"
10,TTGAAA,"1.18 fold enrichment (6-mer frequency, TF over GST control)"
11,ACAATA,"1.15 fold enrichment (6-mer frequency, TF over GST control)"
12,CCTAAG,"1.2 fold enrichment (6-mer frequency, TF over GST control)"
13,CTCAAT,"1.31 fold enrichment (6-mer frequency, TF over GST control)"
14,TACATA,"1.24 fold enrichment (6-mer frequency, TF over GST control)"
15,TATTTT,"1.39 fold enrichment (6-mer frequency, TF over GST control)"
16,TTAATG,"1.27 fold enrichment (6-mer frequency, TF over GST control)"
17,ATCGAT,"1.17 fold enrichment (6-mer frequency, TF over GST control)"
18,TCCATT,"1.36 fold enrichment (6-mer frequency, TF over GST control)"
19,CGTTAA,"1.21 fold enrichment (6-mer frequency, TF over GST control)"
20,TCTAGC,"1.27 fold enrichment (6-mer frequency, TF over GST control)"

row,Sequence,binding signal
1,ATGCTA,"1.33 fold enrichment (6-mer frequency, TF over GST control)"
2,TTATGT,"1.38 fold enrichment (6-mer frequency, TF over GST control)"
3,TCTTGA,"1.14 fold enrichment (6-mer frequency, TF over GST control)"
4,ATGCTT,"1.29 fold enrichment (6-mer frequency, TF over GST control)"
5,CATCCT,"1.63 fold enrichment (6-mer frequency, TF over GST control)"
6,ACTGAT,"1.21 fold enrichment (6-mer frequency, TF over GST control)"
7,TTACTC,"1.24 fold enrichment (6-mer frequency, TF over GST control)"
8,TTGCCC,"1.32 fold enrichment (6-mer frequency, TF over GST control)"
9,ACGTCC,"1.65 fold enrichment (6-mer frequency, TF over GST control)"
10,AATGTT,"1.61 fold enrichment (6-mer frequency, TF over GST control)"
11,AATAGT,"1.27 fold enrichment (6-mer frequency, TF over GST control)"
12,CCAATC,"1.16 fold enrichment (6-mer frequency, TF over GST control)"
13,GTATCC,"2.05 fold enrichment (6-mer frequency, TF over GST control)"
14,ACAATT,"1.33 fold enrichment (6-mer frequency, TF over GST control)"
15,TTCTTT,"1.14 fold enrichment (6-mer frequency, TF over GST control)"
16,TAAAAC,"1.18 fold enrichment (6-mer frequency, TF over GST control)"
17,TCCTTC,"2.1 fold enrichment (6-mer frequency, TF over GST control)"
18,TTCGTA,"1.42 fold enrichment (6-mer frequency, TF over GST control)"
19,TAGCTA,"1.24 fold enrichment (6-mer frequency, TF over GST control)"
20,TATTTG,"1.47 fold enrichment (6-mer frequency, TF over GST control)"

# Target: HSF1 (Homo sapiens, UniProt Q00613 1-529)
# Sequence (Q00613 whole entry): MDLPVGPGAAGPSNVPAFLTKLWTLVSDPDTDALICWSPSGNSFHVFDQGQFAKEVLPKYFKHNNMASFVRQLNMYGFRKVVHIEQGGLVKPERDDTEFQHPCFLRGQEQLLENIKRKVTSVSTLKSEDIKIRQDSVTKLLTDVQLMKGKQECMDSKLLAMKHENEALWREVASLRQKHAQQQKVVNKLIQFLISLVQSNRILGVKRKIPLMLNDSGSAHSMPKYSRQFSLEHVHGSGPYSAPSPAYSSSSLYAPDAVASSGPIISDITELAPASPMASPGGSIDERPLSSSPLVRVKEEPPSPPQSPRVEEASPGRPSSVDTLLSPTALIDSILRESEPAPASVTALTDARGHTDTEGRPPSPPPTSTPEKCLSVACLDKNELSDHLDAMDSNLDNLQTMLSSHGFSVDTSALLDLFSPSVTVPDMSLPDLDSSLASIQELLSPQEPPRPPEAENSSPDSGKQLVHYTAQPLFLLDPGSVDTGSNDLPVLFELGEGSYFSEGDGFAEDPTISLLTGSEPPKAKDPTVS
# Assay: as above
# Settings: protein: recombinant; tags: N-terminal GST; chain copies: 3; dsDNA, one strand shown
# Method in brief: as §1
row,Sequence,binding signal
1,ATTGAT,"1.37 fold enrichment (6-mer frequency, TF over GST control)"
2,CATCTA,"1.47 fold enrichment (6-mer frequency, TF over GST control)"
3,CTGATT,"1.32 fold enrichment (6-mer frequency, TF over GST control)"
4,CGAATA,"1.87 fold enrichment (6-mer frequency, TF over GST control)"
5,AAGAAA,"1.75 fold enrichment (6-mer frequency, TF over GST control)"
6,AGTATT,"1.35 fold enrichment (6-mer frequency, TF over GST control)"
7,TAAATG,"1.37 fold enrichment (6-mer frequency, TF over GST control)"
8,TTTTGT,"1.27 fold enrichment (6-mer frequency, TF over GST control)"
9,TCTGCT,"1.33 fold enrichment (6-mer frequency, TF over GST control)"
10,TTGAAA,"1.24 fold enrichment (6-mer frequency, TF over GST control)"
11,ACAATA,"1.16 fold enrichment (6-mer frequency, TF over GST control)"
12,CCTAAG,"1.35 fold enrichment (6-mer frequency, TF over GST control)"
13,CTCAAT,"1.17 fold enrichment (6-mer frequency, TF over GST control)"
14,TACATA,"1.15 fold enrichment (6-mer frequency, TF over GST control)"
15,TATTTT,"1.5 fold enrichment (6-mer frequency, TF over GST control)"
16,TTAATG,"1.89 fold enrichment (6-mer frequency, TF over GST control)"
17,ATCGAT,"1.26 fold enrichment (6-mer frequency, TF over GST control)"
18,TCCATT,"1.4 fold enrichment (6-mer frequency, TF over GST control)"
19,CGTTAA,"1.31 fold enrichment (6-mer frequency, TF over GST control)"
20,TCTAGC,"2.63 fold enrichment (6-mer frequency, TF over GST control)"

row,Sequence,binding signal
1,ATGCTA,"1.46 fold enrichment (6-mer frequency, TF over GST control)"
2,TTATGT,"1.63 fold enrichment (6-mer frequency, TF over GST control)"
3,TCTTGA,"1.61 fold enrichment (6-mer frequency, TF over GST control)"
4,ATGCTT,"1.23 fold enrichment (6-mer frequency, TF over GST control)"
5,CATCCT,"1.12 fold enrichment (6-mer frequency, TF over GST control)"
6,ACTGAT,"1.22 fold enrichment (6-mer frequency, TF over GST control)"
7,TTACTC,"1.49 fold enrichment (6-mer frequency, TF over GST control)"
8,TTGCCC,"1.2 fold enrichment (6-mer frequency, TF over GST control)"
9,ACGTCC,"1.07 fold enrichment (6-mer frequency, TF over GST control)"
10,AATGTT,"2.33 fold enrichment (6-mer frequency, TF over GST control)"
11,AATAGT,"1.21 fold enrichment (6-mer frequency, TF over GST control)"
12,CCAATC,"1.13 fold enrichment (6-mer frequency, TF over GST control)"
13,GTATCC,"1.14 fold enrichment (6-mer frequency, TF over GST control)"
14,ACAATT,"1.18 fold enrichment (6-mer frequency, TF over GST control)"
15,TTCTTT,"1.7 fold enrichment (6-mer frequency, TF over GST control)"
16,TAAAAC,"1.32 fold enrichment (6-mer frequency, TF over GST control)"
17,TCCTTC,"2.13 fold enrichment (6-mer frequency, TF over GST control)"
18,TTCGTA,"1.33 fold enrichment (6-mer frequency, TF over GST control)"
19,TAGCTA,"1.47 fold enrichment (6-mer frequency, TF over GST control)"
20,TATTTG,"1.43 fold enrichment (6-mer frequency, TF over GST control)"

# Target: T1, SPIC (Homo sapiens, UniProt Q8N5J4 1-248)
# T1 sequence: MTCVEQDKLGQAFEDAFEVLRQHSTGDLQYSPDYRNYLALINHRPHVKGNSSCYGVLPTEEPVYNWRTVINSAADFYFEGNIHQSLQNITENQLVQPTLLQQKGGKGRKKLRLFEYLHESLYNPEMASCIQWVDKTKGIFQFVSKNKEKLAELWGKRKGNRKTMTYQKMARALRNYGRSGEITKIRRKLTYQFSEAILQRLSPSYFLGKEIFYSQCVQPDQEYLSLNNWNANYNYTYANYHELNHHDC
# Assay: as above
# Settings: protein: recombinant; tags: N-terminal GST; dsDNA, one strand shown
# Method in brief: as §1
row,Sequence,binding signal
1,ATTGAT,"1.42 fold enrichment (6-mer frequency, TF over GST control)"
2,CATCTA,"1.34 fold enrichment (6-mer frequency, TF over GST control)"
3,CTGATT,"1.5 fold enrichment (6-mer frequency, TF over GST control)"
4,CGAATA,"1.26 fold enrichment (6-mer frequency, TF over GST control)"
5,AAGAAA,"1.19 fold enrichment (6-mer frequency, TF over GST control)"
6,AGTATT,"1.22 fold enrichment (6-mer frequency, TF over GST control)"
7,TAAATG,"1.46 fold enrichment (6-mer frequency, TF over GST control)"
8,TTTTGT,"1.2 fold enrichment (6-mer frequency, TF over GST control)"
9,TCTGCT,"1.43 fold enrichment (6-mer frequency, TF over GST control)"
10,TTGAAA,"1.15 fold enrichment (6-mer frequency, TF over GST control)"
11,ACAATA,"1.12 fold enrichment (6-mer frequency, TF over GST control)"
12,CCTAAG,"1.14 fold enrichment (6-mer frequency, TF over GST control)"
13,CTCAAT,"1.17 fold enrichment (6-mer frequency, TF over GST control)"
14,TACATA,"1.36 fold enrichment (6-mer frequency, TF over GST control)"
15,TATTTT,"1.42 fold enrichment (6-mer frequency, TF over GST control)"
16,TTAATG,"1.24 fold enrichment (6-mer frequency, TF over GST control)"
17,ATCGAT,"1.2 fold enrichment (6-mer frequency, TF over GST control)"
18,TCCATT,"1.31 fold enrichment (6-mer frequency, TF over GST control)"
19,CGTTAA,"1.34 fold enrichment (6-mer frequency, TF over GST control)"
20,TCTAGC,"1.16 fold enrichment (6-mer frequency, TF over GST control)"

# Source: publication PMC7862700, “An all-to-all approach to the identification of sequence-specific readers for epigenetic DNA modifications on cytosine”
